IL-1B inflam inh – inhibitors of inflammasome signaling (IL-1 beta secretion); THP-1 LPS/ATP IL-1B secretion, AlphaLISA, 16 h; active compounds read low; activity change, % at 57.5 µM; hit rate 4.7% among 360,000; in the data active = activity change below about -50%; inconclusive = mostly about -30% to -49%
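THP-1 cells pretreated 1 hr with compounds (up to 57.5 uM final), then stimulated with LPS (250 ng/mL final) plus ATP (1.25 mM final); secreted IL-1B measured by AlphaLISA after 16 hr, decreased signal indicating inhibition.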
Six1-Eya2 blk – Six1/Eya2 interaction inhibition; Q15475+O00167; AlphaScreen GST-Six1/His-Eya2 binding, biochemical; active compounds read low; activity change, % (test concentration not listed); hit rate 0.56% among 360,000; AID 651725; in the data active = activity change below about -65%; inconclusive = mostly about -30% to -63%
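AlphaScreen luminescence read after one hour at 37 °C in darkness. Pin-transferred compounds met GST-Six1 and His-Eya2 protein (5X stock 250 nM/500 nM) plus glutathione donor and Ni-chelate acceptor beads (5X, 50 ug/mL).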
TDP1 inh – inhibitors of human tyrosyl-DNA phosphodiesterase TDP1. Potency, µM (series often up to 130 µM), for inactives: at the top dose activity change, negative = inhibition, actives largely listed as inhibitors. recombinant TDP1, AlphaScreen DNA substrate cleavage. Q9NUW8. hit rate 0.28% among 350,000; also: potency is read from the fitted curve at half-maximal effect; nearly all actives have a fitted effect of over 40% in size
Target sequence (Q9NUW8 whole entry, looked up): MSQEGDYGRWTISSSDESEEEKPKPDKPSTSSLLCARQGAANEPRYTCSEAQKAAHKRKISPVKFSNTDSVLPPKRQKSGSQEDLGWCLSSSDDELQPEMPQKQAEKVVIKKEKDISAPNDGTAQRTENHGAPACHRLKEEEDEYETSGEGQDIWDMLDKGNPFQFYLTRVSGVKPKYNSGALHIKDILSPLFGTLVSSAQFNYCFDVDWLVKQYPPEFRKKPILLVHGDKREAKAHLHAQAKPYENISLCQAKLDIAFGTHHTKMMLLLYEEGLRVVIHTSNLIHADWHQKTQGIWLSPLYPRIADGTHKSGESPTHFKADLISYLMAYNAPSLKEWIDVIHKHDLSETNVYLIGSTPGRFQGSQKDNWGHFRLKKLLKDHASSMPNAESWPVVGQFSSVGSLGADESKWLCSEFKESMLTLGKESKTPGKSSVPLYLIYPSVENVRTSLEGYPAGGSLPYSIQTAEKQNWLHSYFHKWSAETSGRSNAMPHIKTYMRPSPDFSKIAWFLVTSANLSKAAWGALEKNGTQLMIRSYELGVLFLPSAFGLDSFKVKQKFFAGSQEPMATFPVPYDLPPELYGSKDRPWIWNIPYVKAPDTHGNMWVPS
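Enzyme-compound mixtures sat 15 min at room temperature, followed by a 5 min reaction with 15 nM final substrate and 10 min with AlphaScreen beads. Recombinant human Tdp1 was used at 1 nM final.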
TDP1 cell noCPT – qHTS for Inhibitors of human tyrosyl-DNA phosphodiesterase 1 (TDP1): qHTS in cells in absence of CPT; hit rate 15% among 420,000; DT40 Tdp1-/- hTDP1 cells, no CPT, ATP luminescence, 48 h; Potency, µM (titrated, usually from 46.2 µM), for the others: at the top dose activity change, negative = growth inhibition, hits mostly inhibitors; also: potency is read from the fitted curve at half-maximal effect; nearly all actives have a fitted effect of over 55% in size
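Chicken DT40 Tdp1-/- cells stably complemented with human TDP1 were seeded at 400 cells/well with DMSO in place of 20 nM camptothecin. After compound pinning, cells grew at least 48 hr at 37 °C; viability read by CellTiter-Glo luminescence.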
DT40 TDP1 CPT – growth inhibition of DT40 Tdp1-/-;hTDP1 cells with camptothecin (screen for TDP1 inhibitors) | chicken DT40 Tdp1-/-;hTDP1 cells + 20 nM CPT, ATP luminescence, 48 h | Potency, µM (series often up to 46.2 µM), without a hit: top-dose activity change, negative = growth inhibition, actives largely listed as inhibitors | hit rate 12% among 420,000 | AID 686979; also: potency is read from the fitted curve at half-maximal effect; nearly all actives have a fitted effect of over 55% in size
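Cell growth measured by CellTiter-Glo luminescence after a minimum 48 h, 37 C compound exposure with 20 nM CPT in Tdp1-knockout DT40 cells stably expressing hTDP1, seeded 400/well; qHTS titration format.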
CtBP-E1A blk – inhibitors of CtBP/E1A interaction; AlphaScreen GST-E1A/His-CtBP binding, 1536-well; active compounds read low; activity change, % (test concentration not listed); hit rate 0.49% among 340,000; in the data active = activity change below about -65%; inconclusive = mostly about -30% to -63%
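AlphaScreen with 125 nM GST-E1A and 125 nM His-CtBP (5X stocks) in Tris pH 8.0, 300 mM NaCl, BSA, Tween 20, TCEP. Compounds preincubated 2 h at 37 deg C, then glutathione donor/nickel acceptor beads added for 1 h at 37 deg C in dark.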
* marks the source's active call; other numbers are inactive results; ? = inconclusive; . = no result shown; ! = a repeat was not active; [ ] = dose if it differs, or a comment. Hits are enriched below; roughly 18% of the tested compounds scored in any of these assays. Unless noted, calls follow the shape of the dose curve; as a rule, active = well fitted curve in the direction sought with a large enough effect; inconclusive = small, poorly fitted or top-dose-only effect, or another doubt; inactive = no such curve, though single readings can be large; an effect the other way counts as inactive or inconclusive. % is scaled to controls: 0 for no effect and ±100 for the full control effect.

SMILES	IL-1B inflam inh	Six1-Eya2 blk	TDP1 inh	TDP1 cell noCPT	DT40 TDP1 CPT	CtBP-E1A blk
COc1ccc(C(=O)N2c3ccccc3C(C)(c3ccc(Cl)cc3)CC2(C)C)cc1 (stereo unspecified)	.	.	6%[12.3 µM]	16µM*	?	.
CCOc1ccc(NCc2cccn2-c2nnc(N3CCC(C(=O)NCCc4ccc(OC)c(OC)c4)CC3)s2)cc1	.	.	6%	10µM*	?	.
NNc1nc(-c2ccccc2)cc(-c2ccccc2)n1	?	-1	0%	?	16µM*	5
CC(C)(C)OC(=O)NCc1ccc(NC(=O)c2nc[nH]c2C(=O)NCCNC(=O)c2[nH]cnc2C(=O)Nc2ccc(CNC(=O)OC(C)(C)C)cc2)cc1	60	3	0%	18µM*	15µM*	1
CCc1nc2ccc(C(=O)NCc3ccccc3OC)cn2c1N(C)Cc1ccc(OC)cc1	-52*	-17	.	21µM*	16µM*	-5
CCOC(=O)C1=CCN(S(=O)(=O)c2ccccc2C)C1c1ccccc1 (stereo unspecified)	16	21	.	18µM*	29µM*	-14
CCN(CC(=O)NCc1cccs1)C(=O)c1cccc(S(=O)(=O)Nc2ccc(OC)cc2)c1	2	-4	.	-17%	-22%	0
C=CCC1NS(=O)(=O)OCC1NC(=O)OCC(Cl)(Cl)Cl (stereo unspecified)	17	4	.	11%	4%	6
COc1nc(Cc2ccc(Cl)cc2)nc2ccccc12	-22	4	-1%	?	3%	7
C1=C(c2ccc(-c3ccccc3)cc2)Nc2ncnn2C1c1ccco1 (stereo unspecified)	41	-21	6%	16µM*	21µM*	-2
Cc1cc(C)c2nc(SCC(=O)Nc3cc(C)on3)c(C#N)cc2c1	0	0	0%	-19%	?	-20
N=c1sccn1CC(=O)Nc1cccc(Oc2ccccc2)c1	-22	-1	6%	22µM*	?	0
O=C1c2cccc(Sc3ccccc3)c2C(=O)c2c(Sc3ccccc3)cccc21	-8	?	7%	0%	10%	?
COC(=O)C/C=C\[C@@H](C)[C@@H](/C=N\OC[C@@H]1O[C@H](c2ccccc2)C=C[C@@H]1Oc1ccc(OC)cc1)OC	.	.	1%[21 µM]	.	.	.
COc1ccc(C(C(=O)NCc2ccccc2)N(C(=O)c2snc(C(N)=O)c2N)C2CCCC2)cc1O (stereo unspecified)	-21	2	.	4%	-14%	4
CCCN(CCC)C(=O)Cn1c(=O)n(Cc2ccc(C(=O)NCCc3ccc(OC)c(OC)c3)cc2)c(=O)c2ccccc21	.	.	5%	?	?	.
O=C(NCCCN1CCOCC1)c1ccc2c(c1)N(Cc1ccc(F)cc1)CCS2	-5	-12	6%	?	16µM*	-18
Cc1cccc(CCN(C(=O)Cc2cccs2)C(C(=O)NC2CCCCC2)c2cccnc2)c1 (stereo unspecified)	?	1	-7%	?	5.8µM*	-9
CCCN(CCC)C(=O)Cn1c(=O)c2ccccc2n2c(=S)sc(-c3ccccc3C)c12	21	1	1%	15µM*	10µM*	8
CCc1nc(SCC(=O)c2ccc(Cl)s2)c2oc3ccccc3c2n1	2	13	2%	-25%	-26%	8
CCC1=Nc2cc(C(=O)O)ccc2Sc2ccccc21	19	4	0%	-9%	0%	-7
CCOC(=O)C1CCCN(c2ncnc3c2cnn3-c2ccc(Cl)cc2)C1 (stereo unspecified)	-12	9	-8%	?	-25%	16
OC1(c2ccc(Cl)c(Cl)c2)C[n+]2ccccc2N1Cc1ccccc1 (stereo unspecified)	-85*	37	3%	18µM*	13µM*	-3

Bioassay records deposited in PubChem by National Center for Advancing Translational Sciences (NCATS).
